Over roughly 16,000 sequences, “e-score” has its median near -0.044; the highest 2% begin near 0.38. This excerpt belongs to a sample that is enriched for the highest values.

The test addresses T1, GST-NbGlk1(82-244) (Nicotiana benthamiana).
T1 chain: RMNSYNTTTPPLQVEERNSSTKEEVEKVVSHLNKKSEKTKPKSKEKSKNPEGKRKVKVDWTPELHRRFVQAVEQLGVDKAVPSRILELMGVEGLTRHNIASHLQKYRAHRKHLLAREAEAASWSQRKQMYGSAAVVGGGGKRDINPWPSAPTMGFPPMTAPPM
As to the kind of experiment: protein-binding microarray; NbGlk1 is a Golden2-like transcription factor of Nicotiana benthamiana; high values mean tight binding. As to conditions: protein: recombinant; tags: GST (pTH6838); dsDNA, one strand shown.
In the case of ATCGTAAC, the binding signal worked out at 0.244 ± 0.00995 E-score.
For AATATGAT the value was 0.222 ± 0.00614 E-score; for AGACAATC, 0.3189 ± 0.000404 E-score; for AGATCTGA, 0.332 ± 0.0671 E-score.
In the case of AAATCGAC it was 0.341 ± 0.00515 E-score.
On to AGCGATCC, for which the binding signal came to 0.274 ± 0.0142 E-score.
In the case of ATCGAAAT, the binding signal was 0.387 ± 0.0408 E-score.
For AGATCGCA, the binding signal is 0.396 ± 0.016 E-score.
AGGATACG: the binding signal turned out to be 0.357 ± 0.0118 E-score.
Regarding ATCCCCAT, the binding signal came out at 0.277 ± 0.00736 E-score.
As for AATATATA, the binding signal turned out to be 0.27 ± 0.0135 E-score.
As for AATCCATG, the binding signal turned out to be 0.381 ± 0.0124 E-score.
On to ATATCATG, for which the binding signal amounted to 0.373 ± 0.00698 E-score.
On to CAATCAGC, for which the binding signal worked out at 0.22 ± 0.0614 E-score.
On to ATCTCTTC, for which the binding signal stood at 0.286 ± 0.00741 E-score.
With ATTCTCAG, the binding signal is 0.32 ± 0.0298 E-score.
As for ATAATATC, the binding signal was 0.347 ± 0.0287 E-score.
As to CAAAATAC, the binding signal is 0.244 ± 0.00367 E-score.
In the case of ATCTGAGC it was 0.219 ± 0.0796 E-score; in that of AGAATTTG, 0.293 ± 0.0716 E-score.
Consider AAAGGATT, for which the binding signal stood at 0.372 ± 0.061 E-score.
For the sequence ACAGAATC, the binding signal was 0.45398 ± 0.00026 E-score.
Take AAATCCAC: the binding signal was determined as 0.43 ± 0.0323 E-score.
On to ATACCGCA, for which the binding signal amounted to 0.211 ± 0.101 E-score.
As for ACCGCAAT, the binding signal was 0.302 ± 0.00387 E-score.
For ATACGCAA the value was 0.311 ± 0.105 E-score.
With AATCGTGC, the binding signal worked out at 0.299 ± 0.027 E-score.
For ATTTCCCG the value was 0.3088 ± 0.000826 E-score; for AATCTAAA, 0.403 ± 0.0351 E-score; for AATCCTAT, 0.376 ± 0.0141 E-score.
As for AAATTTCG, the binding signal turned out to be 0.332 ± 0.0714 E-score.
With ACGGAAAT, the binding signal came out at 0.345 ± 0.0654 E-score.
In the case of ATTATATA it was 0.215 ± 0.115 E-score; in that of ATCGTGGA, 0.273 ± 0.0839 E-score.
In the case of AATAGATA, the binding signal is 0.245 ± 0.0719 E-score.
On to ATCTTCGC, for which the binding signal is 0.237 ± 0.0198 E-score.
As for ATCCCAAG, the binding signal stood at 0.206 ± 0.0761 E-score.
Regarding ATCCAGCC, the binding signal came to 0.215 ± 0.0455 E-score.
As to AATATTGG, the binding signal was 0.202 ± 0.105 E-score.
In the case of AACAAATC it was 0.302 ± 0.043 E-score; in that of AAGATTCC, 0.46 ± 0.0101 E-score.
For AACAGAAT the value was 0.301 ± 0.106 E-score; for ATAATCAA, 0.216 ± 0.00752 E-score; for AATTATCC, 0.204 ± 0.00884 E-score.
For ATATTTCA the value was 0.302 ± 0.00721 E-score; for ACGGAATA, 0.264 ± 0.0173 E-score.
With ACGGATAC, the binding signal turned out to be 0.2607 ± 0.00125 E-score.
For AGATTTTG, the binding signal was determined as 0.4649 ± 0.003 E-score.
In the case of ATATCGGA it was 0.369 ± 0.015 E-score; in that of ATTTCCGG, 0.295 ± 0.0475 E-score; in that of ATCGGAAA, 0.25 ± 0.0729 E-score.
For AGCGAAAT the value was 0.343 ± 0.064 E-score; for ATAGCAAT, 0.321 ± 0.015 E-score; for ATCTTAGA, 0.243 ± 0.155 E-score.
As to ATCCCAGA, the binding signal was 0.276 ± 0.00637 E-score.
Take ATATCGAC: the binding signal was found to be 0.32 ± 0.00903 E-score.
On to ATTACCCA, for which the binding signal stood at 0.234 ± 0.0351 E-score.
For the sequence ACAATCTA, the binding signal turned out to be 0.3803 ± 0.00317 E-score.
As to ATCCAATC, the binding signal is 0.254 ± 0.066 E-score.
In the case of ACAAATAA it was 0.23 ± 0.0836 E-score.
For AGATTGTA the value was 0.3324 ± 0.00276 E-score; for AAAACTTA, 0.223 ± 0.0511 E-score; for ATCACGTA, 0.257 ± 0.0112 E-score.
Consider AGATTTTC, for which the binding signal came to 0.4879 ± 0.00245 E-score.
On to AATCCGGC, for which the binding signal was 0.3885 ± 0.00169 E-score.
For ATATCACG the value was 0.347 ± 0.0113 E-score.
As to ATCCCGGA, the binding signal amounted to 0.308 ± 0.0187 E-score.
As to ATATTTTG, the binding signal is 0.274 ± 0.0771 E-score.
AATCGGAT: the binding signal was determined as 0.357 ± 0.0422 E-score.
As for AGCGAATC, the binding signal worked out at 0.4592 ± 0.00447 E-score.
Consider ATATCGCA, for which the binding signal was found to be 0.355 ± 0.0163 E-score.
Regarding ATTCCACC, the binding signal was 0.235 ± 0.0237 E-score.
For AATCTGGC the value was 0.416 ± 0.0222 E-score; for ATCTCACC, 0.317 ± 0.00666 E-score.
For AATCCTGA the value was 0.399 ± 0.0138 E-score; for ATCTATAG, 0.288 ± 0.0139 E-score; for ATCCTATA, 0.326 ± 0.0829 E-score.
For ATCTGTTC, the binding signal came out at 0.214 ± 0.0509 E-score.
Consider ATTGTGTC, for which the binding signal was found to be 0.225 ± 0.0437 E-score.
As to ATTGCAAT, the binding signal was 0.305 ± 0.0598 E-score.
Take AATCTCTC: the binding signal worked out at 0.368 ± 0.0262 E-score.
Regarding AGGAGAAT, the binding signal is 0.267 ± 0.0583 E-score.
In the case of ATTCCCGA it was 0.333 ± 0.0675 E-score; in that of AACGAATC, 0.367 ± 0.0566 E-score.
As for ACGGTATC, the binding signal turned out to be 0.297 ± 0.0236 E-score.
CACCGATA: the binding signal is 0.256 ± 0.0751 E-score.
Turning to AAATCGCG, the binding signal was 0.4246 ± 0.00159 E-score.
As to ATCGGTAA, the binding signal turned out to be 0.201 ± 0.0464 E-score.
For the sequence AATCAGAG, the binding signal amounted to 0.229 ± 0.0948 E-score.
As to ATCTCCAA, the binding signal was found to be 0.342 ± 0.0598 E-score.
With ATTCTCAC, the binding signal turned out to be 0.299 ± 0.0167 E-score.
Turning to AAGAGATC, the binding signal was 0.377 ± 0.0169 E-score.
Consider ATCTGCTA, for which the binding signal was 0.331 ± 0.0558 E-score.
Take AATCCTTC: the binding signal turned out to be 0.265 ± 0.077 E-score.
As to AAAATCGG, the binding signal was 0.363 ± 0.0144 E-score.
Regarding AAAATATG, the binding signal came out at 0.218 ± 0.038 E-score.
In the case of AAAATTCC it was 0.201 ± 0.0158 E-score; in that of AGGGCAAT, 0.201 ± 0.0755 E-score; in that of AAAAGATT, 0.388 ± 0.0102 E-score.
For ATCAGGAA the value was 0.288 ± 0.064 E-score; for AATCTTGG, 0.386 ± 0.0186 E-score.
For the sequence ATAATCAG, the binding signal is 0.222 ± 0.0278 E-score.
As for ATATTACA, the binding signal is 0.281 ± 0.0562 E-score.
In the case of CAATCCGA it was 0.35 ± 0.00607 E-score; in that of ATCTAAGA, 0.26 ± 0.0102 E-score.
On to ATATGAGA, for which the binding signal came out at 0.231 ± 0.0943 E-score.
For the sequence ACGGATAT, the binding signal came to 0.381 ± 0.03 E-score.
Consider ATATGCTA, for which the binding signal amounted to 0.224 ± 0.0529 E-score.
Take ATCTTAAC: the binding signal came to 0.317 ± 0.00626 E-score.

The values are drawn from PMC5836133, “The intracellular immune receptor Rx1 regulates the DNA-binding activity of a Golden2-like transcription factor”.
